Assay outcomes: PubChem BioAssay, National Center for Advancing Translational Sciences (NCATS)
This is a sample that favours compounds with a hit; in the whole collection about 2.9% have one here.
D3 ag – D3 dopamine receptor (human) agonism; D3R DiscoveRx beta-arrestin cells, luminescence, 90 min; P35462; 0.58% of 410,000 active; max activation, %; in the data active = max activation above about 30%; note: 0% is about no effect
Target sequence (P35462 whole entry, looked up): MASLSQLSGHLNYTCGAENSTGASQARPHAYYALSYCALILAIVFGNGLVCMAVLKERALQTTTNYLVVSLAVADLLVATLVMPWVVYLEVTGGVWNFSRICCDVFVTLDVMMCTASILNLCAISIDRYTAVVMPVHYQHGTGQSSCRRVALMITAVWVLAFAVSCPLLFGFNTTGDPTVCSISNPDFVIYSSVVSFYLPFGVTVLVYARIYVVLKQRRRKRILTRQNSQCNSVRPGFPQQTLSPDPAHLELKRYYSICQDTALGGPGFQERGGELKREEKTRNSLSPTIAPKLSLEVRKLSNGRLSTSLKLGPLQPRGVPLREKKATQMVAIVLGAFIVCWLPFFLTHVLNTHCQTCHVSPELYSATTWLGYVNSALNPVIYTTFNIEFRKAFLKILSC
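Agonist-mode cell screen: cells plated at 1500/well and incubated overnight at 37 °C, then exposed to library compounds for 90 min at 37 °C. Detection reagent was added for 30–60 min at room temperature, and luminescence was read.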
Integrin act MD – activators of alpha7 integrin expression for muscular dystrophy. Potency, µM (series often up to 38.3 µM), for inactives: top-dose activation, hits mostly activators. AID 624291. alpha7betagal myoblasts, beta-gal FDG fluorescence, 48 h. 0.064% of 350,000 active; active = well fitted activation curve with a large enough effect; inconclusive = small, poorly fitted or top-dose-only effect; inactive = no such curve, though single readings can be large or run the other way;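 note: potency is the fitted concentration of half-maximal effect; 100% = response of the positive control SU9516; nearly all actives have a fitted effect of over 60% in size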
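Alpha7betagal+/- myoblasts (passage 13) were plated 16-24 hr, then exposed to compounds (1:260 dilution of DMSO stock) for 48 hours at 37C. After MPER lysis, β-galactosidase reporter activity was read as FDG fluorescence (ex 480/em 540) after 30 minutes.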
D3 antag – D3 dopamine receptor (human) antagonism. P35462. D3R cells, DiscoveRx beta-arrestin luminescence, antagonist mode; hits give low values. max response, negative = inhibition, %. 2.5% of 360,000 active; in the data active = max response below about -50%; inconclusive = no clear call, values can overlap the other calls; note: % is set by controls: 0 for no effect and ±100 for the full control effect
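Cells plated overnight at 1500 cells/well, then exposed to library compounds with dopamine controls for 90 minutes at 37 degrees C. DiscoveRx reagent added for 30–60 minutes at room temperature; luminescence read, quantitative HTS format.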
* = called active by the depositor; ? = inconclusive; . = not tested or not shown; [ ] = remark or other dose.

SMILES | D3 ag | Integrin act MD | D3 antag
Cc1ccc(NC(=O)c2snnc2C)cc1Cl | 6 | -15% | 1
O=C(CCN1CC=C(c2ccccc2)CC1)NCc1ccccc1 | 10 | -16% | -69*
O=C(NC[P+](=O)O)OCc1ccccc1 | 5 | 2% | 10
CN1CCN(Cc2nc3ccccc3c(=O)[nH]2)CC1 | 0 | 12% | -19
Cc1cc(Br)c(NC(=O)CN2CC=C(c3ccccc3)CC2)c(Br)c1 | 1 | 10% | 4
CN1CCN(c2ccc(N)cc2Cl)CC1 | -14 | -16% | -60*
O=C(C1CCCO1)N1CCC2(CC1)OCCO2 (stereo not drawn) | 14 | -3% | -60*
O=C(CN1CCCCC1)c1ccc(F)cc1 | 8 | -27% | 1
CN1C[C@H](C(=O)N[C@]2(C)O[C@@]3(O)[C@@H]4CCCN4C(=O)[C@H](Cc4ccccc4)N3C2=O)C=C2c3cccc4[nH]cc(c34)C[C@H]21 | -11 | . | .
COC(=O)C1=C(c2cc3ccccc3o2)C[C@@H]2CC[C@H]1N2C(=O)NCCNC(C)=O | 41* | 16% | 8
COC(=O)C1=C(c2ccc(F)cc2OCc2ccccc2)C[C@@H]2CC[C@H]1N2C(=O)NCc1ccc(C)cc1 | -24 | -31% | -11
Cc1cccc(C)c1-n1nnnc1C(c1cccc2ccccc12)N1CCC(n2c(=O)[nH]c3ccccc32)CC1 (stereo not drawn) | -4 | . | 5
O=C1NC(=O)N(c2ccc3c(c2)OCO3)C(=O)/C1=C/c1cccs1 | -3 | -3% | -2
COC(=O)C1=C(c2cc3ccccc3o2)C[C@@H]2CC[C@H]1N2C(=O)NCc1ccccc1 | 6 | 8% | -50*
Cc1ccc(N2C(=O)NC(=O)/C(=C\C=C\c3ccco3)C2=O)cc1C | 0 | -55% | -59*
COC(=O)C1=C(c2c(C)noc2C)C[C@@H]2CC[C@H]1N2C(=O)NC(C)C | 0 | 15% | 5
CN1CCN(c2ccc([N+](=O)[O-])c(Sc3ccccn3)c2)CC1 | -36 | -21% | ?
CC(C)OC(=O)Cc1ccccc1 | -2 | . | -9
Oc1c(Br)c(Br)c(Br)c(Br)c1Br | -85 | . | -55*
O=P(Oc1ccc(-c2ccccc2)cc1)(N1CC1)N1CC1 | 1 | -38% | -28
CN(C)c1ccccc1 | 8 | 4% | 14
COC(=O)C1=C(c2cc3ccccc3s2)C[C@@H]2CC[C@H]1N2C(=O)N1CCCCC1 | -21 | -9% | -54*
CCCCn1c(O)c(C(C)=NCCN2CCCCC2)c(=O)[nH]c1=O | -8 | -6% | -71*
CC(C)CNc1c2c(nc3ccccc13)CCC2 | -9 | -59% | -20
C=CCn1c(O)c(C(C)=NCCN2CCCCC2)c(=O)[nH]c1=O | -6 | -19%[7.66 µM] | -65*
SMILES | D3 ag | Integrin act MD | D3 antag
CCOC(=O)c1ncn2c1CN(C)C(=O)c1c(I)cccc1-2 | -26 | . | .
Cc1cccc2nc(-c3ccccc3)c(-c3ccc(CN4CCC(n5c(=O)[nH]c6ccccc65)CC4)cc3)nc12 | -17 | . | ?
C[C@]12CCC(=O)C=C1CC[C@@H]1C2[C@H](O)C[C@]2(C)C(=O)CCC12 (stereo partly drawn) | -2 | -6% | 1
COc1ccc(C(=O)O/N=C(/C(N)=O)P(=O)(OC(C)C)OC(C)C)cc1 | -17 | 7% | -22
COc1ccc(CN2CC=C(c3ccc(F)cc3)CC2)cc1Br | -24 | -36% | -68*
Cc1ccc(C(=O)N[C@@H](C)CN2C3=NC[C@@H](Cc4ccccc4)N3C[C@H]2Cc2ccc(O)cc2)cc1Br | -53 | -35% | -70*
CC[C@@H](CO)NC(=O)[C@@H]1C=C2c3cccc4c3c(cn4C)C[C@H]2N(C)C1 | -88 | . | -93*
CCN(CC)c1ccc(CN(C)CCc2ccc(OC)c(OC)c2)cc1 | -23 | -44% | ?
CC12C=CC(=O)C=C1CCC1C2C(=O)CC2(C)C(=O)CCC12 (stereo not drawn) | -9 | ? | -8
O=C(O)/C=C/C(=O)O | 18 | 0% | -12
C=C1C(C)C2C(Cc3ccccc3)NC(=O)C23C(OC(C)=O)C=CC(C)(O)CC(C)CC=CC3C1O (stereo not drawn) | 17 | -39% | 45
Cc1ccccc1Cn1cccc(C(=O)Nc2nc3ccccc3s2)c1=O | -1 | . | .
O=C(NCCN1CCC(n2c(=O)[nH]c3ccccc32)CC1)c1ccc2ccccc2c1 | -10 | . | -55*
O=c1[nH]c2ccccc2n1C1CCN(C(c2cccc3ccccc23)c2nnnn2-c2ccc3c(c2)OCCO3)CC1 (stereo not drawn) | 9 | . | 51
O=C(c1ccccc1)C(CN1CCCC1)c1ccccc1 (stereo not drawn) | -9 | -52% | -56*
C[C@]12CC[C@H](O)C[C@@H]1CC[C@@H]1[C@@H]2CC[C@]2(C)C(=O)CC[C@@H]12 | 18 | . | 7
COc1cc(/C=C2\C[C@H]3[C@@H]4CC=C5C[C@@H](N6CCCC6)CC[C@]5(C)[C@H]4CC[C@]3(C)[C@H]2O)cc(OC)c1OC | -28 | 0% | -70*
Cc1cc(C)cc(NC(=O)CCNC(=O)N2C[C@H]3C[C@@H](C2)c2cccc(=O)n2C3)c1 | -9 | -11% | -22
CCC1(c2ccc(-c3ccccc3)cc2)C(=O)NC(=O)NC1=O | -1 | 0% | 3
Cc1ccc(OCC(=O)N2CCN(Cc3ccc(F)cc3)CC2)cc1 | -2 | . | .
Cc1nc2ccccc2n1C1CCN(Cc2nnnn2CCc2ccccc2)CC1 | 1 | 12% | -1
CCC(CO)NC(=O)C1C=C2c3cccc4[nH]cc(c34)CC2N(C)C1 (stereo not drawn) | 15 | . | -57*
